Where “and” joins values, the source holds several entries; their conditions need not be identical. Equal values may be shown once. The campaign covered roughly 5,500 compounds. About 2,000 (36%) were called active. Not shown: some 18% with an inconclusive outcome. No stated cut-off is given here; in the data, active means normalized growth mostly below about 0.91 (no sharp cut-off); inconclusive means no clear call, values can overlap the other calls; inactive means mostly above about 0.92. This is one part of the list.
Assay: chemical genetic growth profiling, strain panel (AID 1159580);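 further: tested at 20 µM; growth read once vehicle control cultures reached saturation at 30 °C; 1 = growth at the plate median or of vehicle wells; lower values mean less growth of the strain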
Settings: S. cerevisiae deletion strains, growth OD

Measured: normalized growth

Nc1c2c(nc3ccccc13)CCCC2O (stereo not drawn)
inactive: locus YAL021C, strain ccr4, hits give low values 1.01 | locus YAL026C, strain drs2, hits give low values 1.01 | locus YAL030W, strain snc1, hits give low values 1.01 | locus YAL040C, strain CLN3, hits give low values 1.05 | locus YBL061C, strain skt5, hits give low values 1.01 | locus YBR009C, strain hhf1, hits give low values 1 | locus YBR021W, strain FUR4, hits give low values 0.94 | locus YBR023C, strain chs3, hits give low values 1.01 | locus YBR171W, strain sec66, hits give low values 1 | locus YBR229C, strain ROT2, hits give low values 1.01 | locus YBR231C, strain swc5, hits give low values 0.998 | locus YBR279W, strain paf1, hits give low values 1.02 | locus YCL011C, strain gbp2, hits give low values 1.01 | locus YCL016C, strain dcc1, hits give low values 1 | locus YCL029C, strain bik1, hits give low values 0.974 | locus YCL061C, strain MRC1 (second series), hits give low values 1.01 | locus YCL061C, strain MRC1, hits give low values 1.03 | locus YCL069W, strain vba3, hits give low values 1.01 | locus YCR088W, strain abp1, hits give low values 1 | locus YDL005C, strain med2, hits give low values 1 | locus YDL035C, strain GPR1, hits give low values 0.994 | locus YDL040C, strain nat1, hits give low values 1.01 | locus YDL074C, strain BRE1, hits give low values 1.04 | locus YDL101C, strain DUN1, hits give low values 1.01 | locus YDL134C, strain PPH21, hits give low values 1.01 | locus YDL185W, strain tfp1, hits give low values 0.964 | locus YDL192W, strain arf1, hits give low values 0.987 | locus YDR001C, strain nth1, hits give low values 1.01 | locus YDR069C, strain doa4, hits give low values 1 | locus YDR101C, strain arx1, hits give low values 0.995 | locus YDR137W, strain rgp1, hits give low values 1.01 | locus YDR159W, strain sac3, hits give low values 0.997 | locus YDR162C, strain NBP2, hits give low values 0.985 | locus YDR195W, strain ref2 0.917 | locus YDR297W, strain sur2, hits give low values 1.01 | locus YDR318W, strain mcm21, hits give low values 0.982 | locus YDR334W, strain swr1, hits give low values 1.01 | locus YDR335W, strain msn5, hits give low values 1.01 | locus YDR363W, strain ESC2, hits give low values 1 | locus YDR388W, hits give low values 0.985 | locus YDR392W, strain spt3, hits give low values 0.902 | locus YDR502C, strain sam2, hits give low values 0.998 | locus YEL003W, strain gim4, hits give low values 1.01 | locus YEL037C, strain rad23, hits give low values 1.01 | locus YEL061C, strain CIN8 (second series), hits give low values 1.01 | locus YEL061C, strain CIN8, hits give low values 1.03 | locus YER002W, strain NOP16, hits give low values 1.01 | locus YER015W, strain faa2, hits give low values 1 | locus YER016W, strain bim1, hits give low values 0.991 | locus YER110C, hits give low values 0.981 | locus YER111C, strain swi4, hits give low values 1 | locus YER155C, strain BEM2 (second series), hits give low values 1 | locus YER155C, strain BEM2, hits give low values 0.994 | locus YER167W, strain BCK2, hits give low values 1 | locus YFR010W, strain ubp6, hits give low values 1 | locus YGL078C, strain dbp3, hits give low values 0.992 | locus YGL086W, strain mad1, hits give low values 1.01 | locus YGL167C, strain pmr1, hits give low values 1 | locus YGL173C, strain kem1, hits give low values 1.01 | locus YGL227W, strain vid30, hits give low values 0.995 | locus YGL240W, strain doc1, hits give low values 0.987 | locus YGL248W, strain PDE1, hits give low values 1.02 | locus YGL253W, strain hxk2, hits give low values 1 | locus YGR078C, strain PAC10, hits give low values 1.03 | locus YGR135W, strain pre9, hits give low values 0.979 | locus YGR229C, strain SMI1, hits give low values 1.02 | locus YGR252W, strain gcn5, hits give low values 0.998 | locus YHR013C, strain ard1, hits give low values 0.945 | locus YHR027C, strain rpn1, hits give low values 1.01 | locus YHR030C, strain SLT2, hits give low values 0.993 and 0.981 | locus YHR079C, strain IRE1 (second series), hits give low values 0.976 | locus YHR079C, strain IRE1, hits give low values 0.983 | locus YHR094C, strain hxt1, hits give low values 0.992 | locus YHR129C, strain ARP1, hits give low values 1 | locus YHR142W, strain chs7, hits give low values 1.03 | locus YHR200W, strain rpn10, hits give low values 0.973 | locus YIL066C, strain RNR3, hits give low values 1.02 | locus YIL073C, strain SPO22, hits give low values 0.912 | locus YIL125W, strain kgd1, hits give low values 0.996 | locus YIR030C, strain dcg1, hits give low values 0.979 | locus YJL092W, strain hpr5, hits give low values 1.03 | locus YJL095W, strain BCK1 (second series), hits give low values 1.01 | locus YJL095W, strain BCK1, hits give low values 1.05 and 0.988 | locus YJL115W, strain asf1, hits give low values 1 | locus YJL129C, strain trk1, hits give low values 1.05 | locus YJL134W, strain LCB3, hits give low values 0.996 | locus YJL154C, strain vps35, hits give low values 1.01 | locus YJL164C, strain tpk1, hits give low values 1.02 | locus YJL166W, strain qcr8, hits give low values 1.01 | locus YJL168C, strain set2, hits give low values 0.991 | locus YJL187C, strain SWE1 (second series), hits give low values 1.03 | locus YJL187C, strain SWE1, hits give low values 1.02 | locus YJR043C, strain POL32, hits give low values 1.02

Reference: PubChem BioAssay AID1159580 (chemical genetic matrix, 2015)
